Assay outcomes: PubChem BioAssay, Sanford-Burnham Center for Chemical Genomics
Many of the other results were omitted from the sample, so hits are more common in it than they were.
DUSP3 inh: VHR1 phosphatase inhibitors, primary screen, biochemical, colorimetric, HTS; Dual specificity protein phosphatase 3 (Homo sapiens), P51452; recombinant VHR phosphatase, colorimetric substrate read-out; inhibition, % at 20 µM; 50,000 compounds, 0.7% hits; AID 1992, 2009; in the data active means inhibition above about 60%
Target sequence (P51452 whole entry, looked up): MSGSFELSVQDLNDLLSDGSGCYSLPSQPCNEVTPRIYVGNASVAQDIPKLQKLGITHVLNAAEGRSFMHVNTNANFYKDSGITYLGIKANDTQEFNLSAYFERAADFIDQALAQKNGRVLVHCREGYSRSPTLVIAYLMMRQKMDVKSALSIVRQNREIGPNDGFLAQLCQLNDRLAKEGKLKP
Numbers without * were called inactive.

SMILES | DUSP3 inh
COc1ccc(NC(=O)COc2ccc(C(C)C)cc2)c(OC)c1 | 2
COc1ccc(C2C3=C(CC(c4ccccc4)CC3=O)Nc3ccccc3N2C(=O)C(C)C)cc1OC (configuration not stated) | 99*
CC(C)OC(=O)c1c(-c2ccccc2)csc1N | 44
O=S(=O)(Nc1cccc(C(F)(F)F)c1)c1cccs1 | -10
CCc1cc(C)nc2cc(-c3ccccc3)nn12 | -14
C=CCN1C(=O)C(Cc2ccccc2)S/C1=N/N=C/c1ccccc1 (configuration not stated) | -28
Cc1cc(C)cc(CSCC(=O)NCCSc2ccccc2)c1 | 4
O=c1[nH]c(=S)[nH]c2sc3c(c12)CCN(Cc1ccccc1)C3 | 51
COc1cc(/C=C2\C(=O)NC(=S)N(c3cccc(Br)c3)C2=O)cc(Cl)c1O | 26
C=CCOc1ccccc1/C=N/N=C(N)N | -5
O=C(NCc1cccnc1)c1ccc(C#Cc2ccccc2)cc1 | -6
O=C1CC(=O)N(c2ccccc2)C(=S)N1 | 4
CCOc1cc(C(=O)Nc2ncccc2C)cc(OCC)c1OCC | -11
CCOc1ccc(N2Cc3ccc(C(=O)NN)cc3C2)cc1 | 91*
Cc1ccc(NC(=O)CC2CCCCC2)cc1 | 6
O=c1[nH]c(/C=C/c2ccccc2)c([N+](=O)[O-])c(=O)[nH]1 | 0
CC1=C(C(=O)OC(C)C)C(c2cc(Br)ccc2F)CC(=O)N1 (configuration not stated) | 102*
Cc1ccc(OCC(=O)Nc2sc3c(c2C(N)=O)CCC3)c(C)c1 | 16
CCOc1ccc(C(=O)Nc2cc(=O)n(C)c(=O)n2C)cc1 | 16
COc1ccc(C(=O)Nc2cc(C)cc(C)c2)c(OC)c1 | 6
COc1ccc(N2C(=O)/C(=C/c3ccc(-c4cc(C(=O)O)ccc4Cl)o3)C(=O)NC2=S)cc1 | -8
COc1ccc(-c2csc(N)c2C(=O)OC(C)C)cc1OC | -15
CCOC(=O)C1=C(C)NC(C)=C(C(=O)OC)C1c1ccc(Cl)cc1 (configuration not stated) | -15
O=C(c1ccc(F)cc1)N(Cc1ccccc1)c1cccc([N+](=O)[O-])c1 | -22
CN1CCC(=NNC(=O)c2cc3ccccc3cc2O)CC1 | 94*
SMILES | DUSP3 inh
CCN1C(=O)/C(=C\c2cc(Cl)c(OCc3ccccc3)c(OC)c2)SC1=S | 3
O=C(O)/C=C/c1ccc(S(=O)(=O)Nc2ccccn2)cc1 | 0
COc1ccc(/C=C2\SC(=S)N(NC(=O)c3ccccc3[N+](=O)[O-])C2=O)cc1OC | -28
O=C1C=C(NCc2ccc3c(c2)OCO3)CC(c2ccccc2)C1 (configuration not stated) | 101*
CC(C)(NC(=O)NCc1ccccc1)c1cccc(C(C)(C)NC(=O)NCc2ccccc2)c1 | 6
CCOc1cc(/C=N/n2cnnc2)cc(Cl)c1OCCOc1cc(C)ccc1C(C)C | 110*
CCCOC(=O)c1ccc(NC(=O)c2ccc(-c3cccc(Cl)c3)o2)cc1 | 109*
CCOC(=O)c1c(-c2ccc(C(C)C)cc2)csc1N | 15
COc1ccc(CCNC(=O)CC(=O)N/N=C/c2ccco2)cc1OC | -18
O=C(Nc1cccc2ccccc12)C1(c2ccccc2)CC1(Cl)Cl (configuration not stated) | 118*
O=C(Nc1ccc(I)cc1Cl)c1cccc(OCc2ccccc2)c1 | 2
N#C/C(=C/c1ccc(F)cc1)C(=O)Nc1cccc(Br)c1 | 2
CCC1=NN2C(=N)/C(=C/c3ccc(-c4ccccc4[N+](=O)[O-])o3)C(=O)N=C2S1 | -3
CCOc1ccc(NC(=O)CN(c2cccc(OC)c2)S(=O)(=O)c2ccccc2)cc1 | -11
O=C(Cc1ccc([N+](=O)[O-])cc1)N/N=C/c1ccccn1 | -8
Cc1ccc(N(CC(=O)NC2CCCC2)S(=O)(=O)c2ccc(F)cc2)cc1 | -35
NC(=O)c1c(N)sc2c1CCCCCCCCCC2 | 100*
O=P(CC1CCCO1)(c1ccccc1)c1ccccc1 (configuration not stated) | -10
Cc1nc(NC(=O)c2ccccc2)sc1-c1csc(Nc2ccc(O)cc2)n1 | 71*
Cc1ccc(/C=N/NC(=O)C(=O)NC(C)(C)C)cc1 | 2
CCOC(=O)c1[nH]nc2c1C(=O)N(c1ccc(OC)c(Br)c1)C2=O | 4
CS(=O)(=O)N(Cc1ccc(C(=O)N[C@@H]2C[C@H]3CC[C@@H]2C3)cc1)c1ccccc1 | 7
COc1ccccc1OCC(=O)Nc1ccc(C(=O)O)cc1 | -8
O=C(Nc1ccccc1C(F)(F)F)c1cccc(OCc2ccccc2)c1 | 114*
CC(=O)NC1=NC(=O)/C(=C\c2ccccc2Cl)S1 | 3
SMILES | DUSP3 inh
COC(=O)c1c(N)sc2c1CCCC2 | 19
O=C1NN(c2ccc(Cl)c(Cl)c2)C(=O)/C1=C/c1cc([N+](=O)[O-])ccc1O | -6
CC(=O)NC1=NC(=O)/C(=C/c2ccc(C)cc2)S1 | -2
CCc1c(C)sc(NC(=O)c2cccnc2)c1C(N)=O | -1
CCOC(=O)c1c(-c2ccc(-c3ccccc3)cc2)csc1N | 5
CCCCSCC(O)COC(C)C (configuration not stated) | -13
COC(=O)CN1C(=O)/C(=C\c2ccc(Cl)cc2)SC1=S | 2
COc1cc(/C=C2\N=C(c3cccc(Br)c3)OC2=O)cc(OC)c1OC | -4
COc1cc(/C=N/Nc2nc(N3CCCCC3)nc(N3CCCCC3)n2)cc(Cl)c1O | 1
CCOC(=O)c1c(NC(=S)Nc2ccc(C)cc2)sc2c1CCN(Cc1ccccc1)C2 | 68*
N#Cc1c(-c2cccc(Br)c2)c(C#N)c2nc3ccccc3n2c1N | -39
COc1ccc(-n2nc3cc(C)c(NC(=O)c4cc(Cl)ccc4OC)cc3n2)cc1 | 110*
CN(/N=C/c1ccc([N+](=O)[O-])cc1)C(=S)c1ccccc1 | -24
CCOc1ccc2nc(SC/C=C/c3ccccc3)sc2c1 | -16
COc1ccccc1NC(=O)CCN1C(=O)S/C(=C/c2ccc(OC)c(OC)c2)C1=O | -5
COc1cc(C2/C(=C(\O)c3ccccc3)C(=O)C(=O)N2c2cccnc2)ccc1O (configuration not stated) | -9
COc1ccc(N2C(=O)NC(=O)/C(=C/c3ccc(O)c([N+](=O)[O-])c3)C2=O)cc1 | -4
Oc1c(C=Nc2cccc3ccccc23)sc2ccccc12 | 7
COC(=O)c1c(-c2ccc(OC)cc2)csc1N | 30
Cc1nn(-c2ccccc2)c(N2CCCCC2)c1/C=N/Nc1ccc(C(F)(F)F)cn1 | 3
CCOc1ccc(S(=O)(=O)N(CC(=O)NC2CCCCC2)c2ccc(C)cc2)cc1 | 90*
COc1ccc(C(=O)NC2CCCCC2)cc1OC | -29
O=C(O)/C=C\C(=O)N(c1ccccc1)c1ccc2ccccc2c1 | -16
C=CCSC1=C(C#N)C2(CCCCC2)C(C#N)C(=O)N1 (configuration not stated) | 0
CCOc1ccc2nc(SCC(=O)Nc3cccc(C)c3)sc2c1 | -25
